Bioassay records from PubChem BioAssay.
Sampled rows, rich in hits. Any-hit rate of the full collection: about 3.5%.
MITF inh = human MITF inhibition, primary screen. O75030. AlphaScreen MITF homodimerization, bead proximity signal. inhibition, % at 2.6 µM. 650,000 compounds, 0.91% hits. AID 1259374; in the data active means inhibition above about 50%;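 further: 0% = vehicle wells with protein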
GPR151 ag = activates the human receptor GPR151; Q8TDV0; PathHunter beta-arrestin GPR151 cells, luminescence; activation, % at 11.2 µM; 650,000 compounds, 1% hits; in the data active means activation above about 4.9%;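 further: 0% = median of compound wells and 100% = cells with positive control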
Target sequence (Q8TDV0 whole entry, looked up): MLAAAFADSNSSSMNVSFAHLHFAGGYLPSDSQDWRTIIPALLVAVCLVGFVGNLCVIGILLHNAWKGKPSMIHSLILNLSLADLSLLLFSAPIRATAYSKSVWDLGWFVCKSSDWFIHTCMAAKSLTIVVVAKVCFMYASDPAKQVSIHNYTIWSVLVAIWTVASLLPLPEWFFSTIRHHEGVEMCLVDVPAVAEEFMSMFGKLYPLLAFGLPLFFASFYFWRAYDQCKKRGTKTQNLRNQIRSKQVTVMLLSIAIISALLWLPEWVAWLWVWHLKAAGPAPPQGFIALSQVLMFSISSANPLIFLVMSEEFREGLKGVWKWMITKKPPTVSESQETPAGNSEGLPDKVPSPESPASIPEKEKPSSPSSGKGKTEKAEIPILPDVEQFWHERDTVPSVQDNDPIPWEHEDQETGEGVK
TEAD-YAP block = TEAD-YAP interaction inhibition; 640,000 compounds, 1.4% hits; AID 1259422; inhibition, % at 9.12 µM; HEK-TIYL cells, TEAD-Gal4/YAP UAS-luciferase luminescence; in the data active means inhibition above about 32%;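 further: 0% = median of test compound wells and 100% = reference inhibitor wells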
FBW7 act = activators of human E3 ligase FBW7; AID 1259310; Q969H0; 650,000 compounds, 0.13% hits; normalized activity (activation), % at 26.1 µM; AlphaScreen FBW7–phospho-cyclin E peptide binding, activator screen; in the data active means normalized activity above about 1.9%;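 further: purified mutant Fbw7 with reduced substrate affinity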
GPR151 conf act = human GPR151 activation, confirmation screen | shares compounds with GPR151 ag | GPR151 PathHunter beta-arrestin cells, luminescence, 90 min; % of EA-reagent control over plate median | activation, % at 11.2 µM | 6,700 tested, under 10 active;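 active means mean percent activation across replicates above the confirmation screen cutoff of 4.91%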
GPR119 ag = activates human GPR119 in a GPR151 counter-screen; GPR119 PathHunter beta-arrestin cells, luminescence, 90 min; 0 = compound-well median, 100 = enzyme-acceptor control; 6,700 compounds, 0.3% hits; shares compounds with GPR151 ag; activation, % at 11.2 µM;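 active means mean percent activation in the counterscreen above 29.09%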;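 further: counterscreen on off-target GPR119 to flag nonselective hits from the GPR151 activator screen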
Active calls of the source: *; . = not tested or not shown; ! = not confirmed by another sample.

SMILES	MITF inh	GPR151 ag	TEAD-YAP block	FBW7 act	GPR151 conf act	GPR119 ag
Cc1ccc(Cn2ccnc2SCC(=O)Nc2nc(C)cs2)cc1	-14.7	-0.1	0.1	-0.5	.	.
O=C(OCc1nc2ccccc2s1)c1ccccc1	-14.3	6.7*	-0.6	0.0	-0.2	-7.6
O=C(Nc1c2c(nn1-c1cccc(Cl)c1)CS(=O)C2)c1ccc(Cl)cc1Cl (stereo not given)	-5.1	0.3	-5.6	-0.1	.	.
Fc1ccc2nc(N3CCN(c4nc5ccccc5s4)CC3)sc2c1	10.0	14.7*	2.4	0.1	-0.5	-7.0
Clc1ccc(CSc2ncnc3nc[nH]c23)cc1	10.2	6.6*	-4.0	0.2	-0.4	-4.6
C=CCOC(=O)C1=C(C)NC(=S)NC1c1cc(Br)ccc1OC (stereo not given)	-5.6	0.3	9.3	-0.1	.	.
COc1ccccc1CNC(=O)CC1C(=O)NCCN1CCC(C)C (stereo not given)	1.7	5.8*	-0.2	0.0	0.2	0.1
CCCCCC1C/C(=N/OC(C)=O)C=C(C)C1C(=O)OC (stereo not given)	-5.7	7.3*	-3.2	0.1	1.3	10.1
COC(=O)c1ccc(NC(=O)Cn2cnc3c(cnn3-c3cccc(C)c3C)c2=O)cc1	0.5	8.8*	8.6	0.0	0.9	9.0
O=C1Nc2ccc([N+](=O)[O-])cc2C12NN=C(c1ccccc1)S2 (stereo not given)	8.7	5.0*	-43.5	0.1	0.5	15.2
Nn1c(SCC(=O)Nc2cccc(F)c2)nnc1-c1ccc(Cl)cc1	-6.1	6.2*	0.7	-0.2	0.2	1.8
Cc1cc(C)n2nc(C(=O)N/N=C/c3ccccc3)nc2n1	-0.8	10.5*	-3.7	-0.3	-1.1	-7.7
O=C(Nc1cccc2ccccc12)c1cncc(Br)c1	-18.7	2.0	-7.0	0.0	.	.
CC(C)Sc1nc2c(c(=O)[nH]1)C(c1cccs1)C1=C(CCCC1=O)N2 (stereo not given)	11.3	5.2*	2.2	-0.1	1.2	5.6
COc1cccc(OCC(=O)NCc2ccccn2)c1	8.9	-0.4	6.9	0.5	.	.
CCOC(=O)C1=C(C)NC(C)=C(C(=O)OCC)C1c1ccc(OC)c(O)c1	-11.3	3.1	5.4	-0.1	.	.
O=C(CN1CCOCC1)NNc1nc(-c2ccccc2)c2cc(Cl)ccc2n1	3.3	0.9	18.5	0.1	.	.
COc1ccc(/C=C2/c3ccccc3-c3cc4c(C)cc(C)nc4cc32)cc1OC	3.5	5.8*	-9.2	-0.1	0.6	1.2
O=C/C(=C\Nn1cnnc1)c1nc2ccccc2o1	12.9	15.1*	2.3	-0.2	-0.3	-6.6
COc1cc(NC(=O)c2cnc(-c3csc4ccccc34)s2)cc(OC)c1OC	5.2	5.1*	9.7	-0.1	0.1	2.4
Cc1ccc(NC(=O)COc2ccccc2C(=O)NC(C)c2ccccc2)cc1[N+](=O)[O-] (stereo not given)	17.4	7.1*	9.6	0.2	0.2	-13.0
CCN(CC)CCNC(=O)CN1CC(=O)N2CCCC2C1=O (stereo not given)	3.9	5.9*	-2.7	-0.1	-0.1	4.8
Cn1c(=O)c2ccccc2n(C)c1=S	5.3	5.6*	1.1	0.5	-0.8	-4.5
Cc1cc(N2CCOCC2)nc(N2CCN(C(=O)Cc3cccs3)CC2)n1	2.8	10.5*	11.1	0.3	-0.9	-3.4
CCOC(=O)c1c(NC(=O)CSc2nnc(CNC(=O)c3cccc(F)c3)n2-c2ccc(OCC)cc2)sc2c1CCC2	8.0	2.7	7.8	0.1	.	.
SMILES	MITF inh	GPR151 ag	TEAD-YAP block	FBW7 act	GPR151 conf act	GPR119 ag
CCCNC(=O)C(CCS(C)(=O)=O)N1Cc2ccccc2C1=O (stereo not given)	-20.4	0.0	1.1	-0.1	.	.
COc1cc(C(=S)N2CCCCC2)ccc1OCc1ccccc1	-0.8	0.4	-24.7	-0.5	.	.
CCOc1ccccc1C(=O)Nc1ccc2c(c1)N(CCOC)CCC2	5.2	9.4*	6.7	-0.1	1.0	-2.3
COc1ccccc1/C=C/C(=O)NCc1ccco1	6.4	8.9*	-5.3	0.1	-1.1	-12.7
COC(=O)CN1C(=O)c2ccc([N+](=O)[O-])cc2C1=O	0.4	-0.3	1.3	-0.2	.	.
COc1ccc2c(C)cc(SCC(=O)Nc3cccc(C(=O)O)c3)nc2c1	-4.4	1.4	-2.6	-0.1	.	.
c1ccc(Cc2c[nH]c3ccccc23)cc1	6.2	5.3*	15.7	-0.2	-0.6	5.1
COc1cc(NS(=O)(=O)c2cc(C(=O)O)ccc2OC)cc(OC)c1	2.5	9.2*	10.4	0.2	0.2	7.9
Oc1ccc(CN2CCN(c3ccc(F)cc3)CC2)c2cccnc12	37.7	4.6	-8.6	-0.6	.	.
O=C(Nc1cc(C(F)(F)F)ccc1Cl)c1cc([N+](=O)[O-])ccc1Cl	-6.2	-0.3	-3.5	0.1	.	.
COc1cn(CC(=O)Nc2cccc(C)c2)c(CSc2ncccn2)cc1=O	8.5	1.6	-5.4	0.1	.	.
CCCCn1c(=O)c2c3c(sc2n2c(=S)[nH]nc12)CCCC3	10.6	-0.7	4.3	-0.1	.	.
c1ccc(CN2CCCC(c3ncncc3-c3ccncc3)C2)nc1 (stereo not given)	-1.2	0.4	-0.9	-0.6	.	.
CC(C)(C)C(=O)OCN1c2nonc2N(COC(=O)C(C)(C)C)c2nonc21	-9.3	7.9*	-0.6	-0.2	0.3	0.3
O=c1c(CN2CCN(c3ccc(F)cc3)CC2)coc2ccccc12	17.5	1.2	5.8	0.1	.	.
COc1cccc(CN2CCN(Cc3ccccc3Br)CC2)c1OC	35.5	-1.6	-21.1	-0.2	.	.
Cc1cnc(-c2csc3ccccc23)nc1Nc1ccc(N2CCOCC2)cc1	14.1	5.0*	-13.8	0.8	-0.9	-8.8
Nc1nc(Nc2ccccc2)cc(-c2cccs2)n1	6.8	6.2*	-56.5	-0.2	0.5	0.3
CN1C(C(=O)c2ccccc2)=C(N2CCCCC2)c2ccccc2S1(=O)=O	-0.7	8.1*	3.8	-0.2	0.4	8.2
COc1ccc(Cn2ccn(Cc3ccc(F)cc3)c(=O)c2=O)cc1	9.0	12.5*	4.0	0.6	0.6	1.6
O=C(NCc1nc(NCCCc2ccccc2)c2ccccc2n1)c1ccoc1	-1.4	-1.0	8.2	0.0	.	.
O=C(OCC(=O)N1CCc2ccccc21)c1ccc(O)c(Br)c1	0.9	0.3	-6.4	0.0	.	.
CSc1ccccc1C(=O)Nc1ccccc1Cl	6.3	8.2*	9.6	0.0	-1.2	5.3
COc1ccc(C2NC(C(=O)O)C3C(=O)N(c4ccc(F)cc4)C(=O)C23)c(OC)c1 (stereo not given)	-4.7	0.6	4.4	0.0	.	.
